Data published in the supplement of paper PMC10849652.
Of roughly 7,900 targets only a part is listed; those with a hit were picked by preference. About 0.6% of all pairs of compound and target were hits. A number with no mark means an inactive call.

Legend:
Experiment in all cases: log2 fold change, soluble protein after heating vs DMSO (PISA); higher = thermal stabilisation; K562 cells, 10 uM, 30 min; active = over 0.2 and 3.5 SD of the protein, either way, in both replicates (recomputed)
[1] = compound: CC1=C(C=C(C=C1)NC(=O)C2=CC(=CC=C2)C(C)(C)C#N)NC3=CC4=C(C=C3)N=CN(C4=O)C
Summary of the method: (§1)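 Thermal stability values are relative to control samples and come from duplicates. They are expressed as log2 fold changes. For measurement, K562 cells (2×10^6 cells/mL) received 10 μM compound for 30 min, and aliquots were heated for 3 min over 48°C-58°C, pooled, and extracted at 4°C in PBS with 0.5% NP-40. Soluble protein, the supernatant after 21,000xg for 90 min, was quantified by TMTpro 16plex LC-MS/MS with equalised channel sums.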

[2] = compound: CC1=C(C=C(C=C1)NC(=O)C2=CC(=CC=C2)N(C)C)NC(=O)C3=CC=C(C=C3)O
Summary of the method: as §1

[3] = compound: CC1=CC=C(C=C1)SC2=C3C=C(SC3=CN=C2)C(=O)N
Summary of the method: as §1

[4] = compound: CC1=NC(=CC=C1)C2=C(N=C(N2)C(C)(C)C)C3=CC4=NC=CN=C4C=C3
Summary of the method: as §1

Nexturastat A = compound: CCCCN(Cc1ccc(C(=O)NO)cc1)C(=O)Nc1ccccc1 [Nexturastat A]
Summary of the method: as §1

vemurafenib = compound: CCCS(=O)(=O)Nc1ccc(F)c(C(=O)c2c[nH]c3ncc(-c4ccc(Cl)cc4)cc23)c1F [vemurafenib]
Summary of the method: as §1

[5] = compound: CCCS(=O)(=O)Nc1ccc(F)c(C(=O)c2c[nH]c3ncc(Cl)cc23)c1F
Summary of the method: as §1

[6] = compound: CCCc1cc(C)[nH]c(=O)c1CNC(=O)c1cc(-c2ccnc(N3CCN(C)CC3)c2)cc2c1cnn2C(C)C
Summary of the method: as §1

givinostat = compound: CCN(CC)Cc1ccc2cc(COC(=O)Nc3ccc(C(=O)NO)cc3)ccc2c1 [givinostat]
Summary of the method: as §1

barasertib = compound: CCN(CCCOc1ccc2c(Nc3cc(CC(=O)Nc4cccc(F)c4)[nH]n3)ncnc2c1)CCOP(=O)(O)O [barasertib]
Summary of the method: as §1

[7] = compound: CC[C@@H]1C(=O)N(C)c2cnc(Nc3ccc(C(=O)NC4CCN(C)CC4)cc3OC)nc2N1C1CCCC1
Summary of the method: as §1

volasertib = compound: CC[C@@H]1C(=O)N(C)c2cnc(Nc3ccc(C(=O)N[C@H]4CC[C@H](N5CCN(CC6CC6)CC5)CC4)cc3OC)nc2N1C(C)C [volasertib]
Summary of the method: as §1

[8] = compound: CC[C@H](C)N1C=C(C2=C(C=C(C=C21)C3=CN=C(C=C3)N4CCNCC4)C(=O)NCC5=C(C=C(NC5=O)C)C)C
Summary of the method: as §1

epoxomicin = compound: CC[C@H](C)[C@@H](C(=O)N[C@@H]([C@@H](C)O)C(=O)N[C@@H](CC(C)C)C(=O)[C@]1(CO1)C)NC(=O)[C@H]([C@@H](C)CC)N(C)C(=O)C [epoxomicin]
Summary of the method: as §1

[9] = compound: CCn1c(C(=O)N(C2CC2)C2CC2)cc2c3c(ncn3C)c(Nc3cc(C)n(C)n3)nc21
Summary of the method: as §1

[10] = compound: CCn1cc(-c2ccnc3[nH]c(-c4cccc(CN(C)C)c4)cc23)c(-c2ccc(NC(=O)N(C)C)cc2)n1
Summary of the method: as §1

[11] = compound: CN(C)CC(=O)Nc1ccc2[nH]c(=O)c3ccccc3c2c1
Summary of the method: as §1

rosiglitazone = compound: CN(CCOC1=CC=C(C=C1)C[C@H]2C(=O)NC(=O)S2)C3=CC=CC=N3 (racemic) [rosiglitazone]
Summary of the method: as §1

[12] = compound: CN1C2=C(C3=C1C(=O)N(N=C3)CC4=CC(=CC=C4)N)SC(=C2)S(=O)C
Summary of the method: as §1

[13] = compound: CN1CCC(CNc2ccc3ncc(-c4cccc(OC(F)(F)F)c4)n3n2)CC1
Summary of the method: as §1

Sequence of UniProt P08962 (P08962 whole entry, looked up): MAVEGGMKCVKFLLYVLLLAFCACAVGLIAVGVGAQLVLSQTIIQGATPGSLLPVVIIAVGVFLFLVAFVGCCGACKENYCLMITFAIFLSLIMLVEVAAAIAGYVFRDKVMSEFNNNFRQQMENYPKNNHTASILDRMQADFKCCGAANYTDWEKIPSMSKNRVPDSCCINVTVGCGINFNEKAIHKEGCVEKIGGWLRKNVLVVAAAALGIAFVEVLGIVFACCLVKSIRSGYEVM
Sequence of UniProt Q13555 (Q13555 whole entry, looked up): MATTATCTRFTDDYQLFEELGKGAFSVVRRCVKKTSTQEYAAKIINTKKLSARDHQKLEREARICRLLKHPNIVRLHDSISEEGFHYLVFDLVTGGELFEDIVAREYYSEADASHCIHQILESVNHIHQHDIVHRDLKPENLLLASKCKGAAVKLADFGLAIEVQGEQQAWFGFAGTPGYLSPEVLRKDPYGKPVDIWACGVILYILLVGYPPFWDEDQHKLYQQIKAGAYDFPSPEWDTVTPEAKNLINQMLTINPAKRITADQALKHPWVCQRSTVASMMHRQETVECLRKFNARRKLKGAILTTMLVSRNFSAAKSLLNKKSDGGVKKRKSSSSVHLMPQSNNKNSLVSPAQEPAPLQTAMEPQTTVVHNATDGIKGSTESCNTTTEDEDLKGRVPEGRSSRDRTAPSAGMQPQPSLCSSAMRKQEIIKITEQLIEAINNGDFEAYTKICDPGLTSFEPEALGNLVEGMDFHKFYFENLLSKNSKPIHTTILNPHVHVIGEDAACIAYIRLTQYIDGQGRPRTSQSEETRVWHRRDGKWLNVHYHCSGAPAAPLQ
Sequence of UniProt P14854 (P14854 whole entry, looked up): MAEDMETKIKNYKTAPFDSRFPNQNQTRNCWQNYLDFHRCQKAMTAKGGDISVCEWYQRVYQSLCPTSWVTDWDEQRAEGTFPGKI
Sequence of UniProt Q9UKF6 (Q9UKF6 whole entry, looked up): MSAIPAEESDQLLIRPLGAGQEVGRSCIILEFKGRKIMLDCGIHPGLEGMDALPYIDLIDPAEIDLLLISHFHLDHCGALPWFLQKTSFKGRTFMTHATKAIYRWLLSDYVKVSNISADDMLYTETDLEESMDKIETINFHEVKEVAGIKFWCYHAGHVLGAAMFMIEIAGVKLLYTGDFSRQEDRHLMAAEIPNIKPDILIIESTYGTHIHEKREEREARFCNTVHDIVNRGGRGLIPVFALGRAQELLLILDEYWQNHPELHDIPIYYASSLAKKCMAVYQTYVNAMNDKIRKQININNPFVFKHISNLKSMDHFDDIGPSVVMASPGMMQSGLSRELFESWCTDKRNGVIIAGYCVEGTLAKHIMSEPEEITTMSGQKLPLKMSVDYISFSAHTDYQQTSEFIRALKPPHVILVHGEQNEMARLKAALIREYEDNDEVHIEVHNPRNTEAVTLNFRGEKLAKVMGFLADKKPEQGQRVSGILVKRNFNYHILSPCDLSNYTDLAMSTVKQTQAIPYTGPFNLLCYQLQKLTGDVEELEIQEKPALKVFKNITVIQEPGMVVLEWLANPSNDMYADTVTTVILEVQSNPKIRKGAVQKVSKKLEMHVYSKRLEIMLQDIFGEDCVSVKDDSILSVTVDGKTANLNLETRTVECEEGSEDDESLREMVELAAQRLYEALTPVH
Sequence of UniProt O15234 (O15234 whole entry, looked up): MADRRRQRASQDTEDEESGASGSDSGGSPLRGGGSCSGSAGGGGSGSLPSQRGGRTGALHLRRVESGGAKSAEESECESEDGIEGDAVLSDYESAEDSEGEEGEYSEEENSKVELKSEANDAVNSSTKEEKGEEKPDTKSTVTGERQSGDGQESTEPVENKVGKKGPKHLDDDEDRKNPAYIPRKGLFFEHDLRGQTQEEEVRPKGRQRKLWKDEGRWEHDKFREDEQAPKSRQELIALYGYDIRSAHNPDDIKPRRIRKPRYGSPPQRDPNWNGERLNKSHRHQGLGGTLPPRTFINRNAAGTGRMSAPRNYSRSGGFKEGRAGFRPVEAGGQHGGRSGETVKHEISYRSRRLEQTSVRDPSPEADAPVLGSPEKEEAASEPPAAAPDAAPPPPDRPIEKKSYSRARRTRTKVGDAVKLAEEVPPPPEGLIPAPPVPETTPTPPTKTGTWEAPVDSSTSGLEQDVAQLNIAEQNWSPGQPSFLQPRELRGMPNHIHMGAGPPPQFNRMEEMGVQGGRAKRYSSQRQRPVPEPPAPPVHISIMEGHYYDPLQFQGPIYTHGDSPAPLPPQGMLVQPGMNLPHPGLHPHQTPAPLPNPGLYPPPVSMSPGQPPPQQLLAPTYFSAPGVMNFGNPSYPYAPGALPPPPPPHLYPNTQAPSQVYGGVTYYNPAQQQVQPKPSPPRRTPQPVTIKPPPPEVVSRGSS
Sequence of UniProt P48729 (P48729 whole entry, looked up): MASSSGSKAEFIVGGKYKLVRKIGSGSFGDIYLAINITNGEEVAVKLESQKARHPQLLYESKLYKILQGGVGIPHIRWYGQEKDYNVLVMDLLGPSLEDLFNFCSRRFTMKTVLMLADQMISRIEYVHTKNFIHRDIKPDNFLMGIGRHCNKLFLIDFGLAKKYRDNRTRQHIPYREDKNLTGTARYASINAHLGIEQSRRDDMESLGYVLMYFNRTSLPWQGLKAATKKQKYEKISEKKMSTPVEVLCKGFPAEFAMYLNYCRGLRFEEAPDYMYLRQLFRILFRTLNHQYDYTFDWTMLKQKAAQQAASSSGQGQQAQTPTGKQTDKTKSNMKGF
Sequence of UniProt Q00587 (Q00587 whole entry, looked up): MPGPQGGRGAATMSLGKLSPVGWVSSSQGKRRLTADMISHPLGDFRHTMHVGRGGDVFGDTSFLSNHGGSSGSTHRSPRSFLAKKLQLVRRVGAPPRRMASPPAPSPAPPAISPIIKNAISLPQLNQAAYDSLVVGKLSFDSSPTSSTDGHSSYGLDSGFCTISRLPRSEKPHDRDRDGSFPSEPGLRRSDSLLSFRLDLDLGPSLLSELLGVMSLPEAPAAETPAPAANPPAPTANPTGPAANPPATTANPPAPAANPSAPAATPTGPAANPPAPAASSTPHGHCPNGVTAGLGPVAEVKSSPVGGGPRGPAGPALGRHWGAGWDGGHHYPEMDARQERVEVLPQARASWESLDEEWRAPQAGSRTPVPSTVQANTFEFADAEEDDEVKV
Sequence of UniProt Q96CF2 (Q96CF2 whole entry, looked up): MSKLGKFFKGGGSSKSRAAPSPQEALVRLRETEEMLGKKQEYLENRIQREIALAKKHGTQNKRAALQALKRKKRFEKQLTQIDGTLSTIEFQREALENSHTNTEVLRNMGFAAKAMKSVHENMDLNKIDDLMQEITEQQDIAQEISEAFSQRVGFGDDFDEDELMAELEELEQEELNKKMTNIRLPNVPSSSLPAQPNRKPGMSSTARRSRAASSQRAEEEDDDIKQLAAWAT

Target	log2 fold change [1]	log2 fold change [2]	log2 fold change [3]	log2 fold change [4]	log2 fold change (Nexturastat A)	log2 fold change (vemurafenib)	log2 fold change [5]	log2 fold change [6]	log2 fold change (givinostat)	log2 fold change (barasertib)	log2 fold change [7]	log2 fold change (volasertib)	log2 fold change [8]	log2 fold change (epoxomicin)	log2 fold change [9]	log2 fold change [10]	log2 fold change [11]	log2 fold change (rosiglitazone)	log2 fold change [12]	log2 fold change [13]
COX6B1 (UniProt P14854)	-0.006	-0.144	0.136	0.016	-0.001	0.015	-0.005	-0.069	-0.025	0.085	0.036	0.023	-0.013	0.333	0.046	-0.014	-0.081	0.013	-0.054	0.038
CSNK1A1 (UniProt P48729)	-0.021	0.03	-0.006	-0.12	0.028	-0.006	0	0.031	0.037	0	-0.011	-0.117	0.057	0.046	-0.016	0.008	-0.179	-0.028	0.072	-0.067
CHMP4C (UniProt Q96CF2)	-0.173	-0.01	0.02	0.081	0.443 (active)	0.019	-0.022	-0.021	-0.07	0.01	-0.23	-0.043	-0.014	-0.016	0.06	-0.034	0.005	0.028	-0.206	-0.089
CDC42EP1 (UniProt Q00587)	-0.005	0.034	-0.002	0.073	0.022	0.011	-0.022	0.075	0.15	-0.004	-0.005	0.058	0.057	0.032	-0.096	-0.051	-0.016	0.093	0.039	-0.554 (active)
CPSF3 (UniProt Q9UKF6)	-0.014	0.005	-0.006	-0.012	-0.085	0.017	0.063	-0.001	-0.03	0.022	-0.105	-0.252 (active)	0.043	-0.013	-0.032	-0.008	0.033	0.014	-0.032	0.003
CD63 (UniProt P08962)	-0.007	0.056	0.004	0.009	-0.072	0.064	-0.007	-0.125	0.096	-0.025	-0.013	0.048	-0.013	-0.019	0.017	0.06	0.01	0.04	0.012	0.018
CASC3 (UniProt O15234)	0.043	-0.003	0.009	-0.027	-0.004	-0.156	-0.061	-0.065	-0.045	0.043	0.303	0.272	-0.068	-0.058	0.016	0.087	-0.081	0.015	0.102	0.02
CAMK2G isoform 6 (UniProt Q13555)	0.048	-0.055	0.131	-0.011	0.094	-0.026	0.11	0.15	0.025	0.065	0.095	-0.15	0.072	-0.028	-0.063	0.042	0.035	-0.008	0.064	-0.319
